Screening results deposited in PubChem by National Center for Advancing Translational Sciences (NCATS).
An excerpt weighted towards active compounds, which were near 19% of everything screened.
DT40 TDP1 no CPT – qHTS for Inhibitors of human tyrosyl-DNA phosphodiesterase 1 (TDP1): qHTS in cells in absence of CPT; DT40 Tdp1-/- hTDP1 cells, no CPT, ATP luminescence, 48 h; Potency, µM (doses to about 46.2 µM), without a hit: at the top dose activity change, negative = growth inhibition, usual class: inhibitors; hit rate 15% among 420,000; AID 686978, 2013; further: nearly all actives have a fitted effect of over 55% in size
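Compound effects on proliferation are scored in DT40 Tdp1-/-;hTDP1 cells in the absence of CPT. ATP levels (CellTiter-Glo luminescence) are recorded after a ≥48 hr, 37 °C incubation.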
TDP1 block – inhibitors of human tyrosyl-DNA phosphodiesterase TDP1. Q9NUW8. Potency, µM (highest dose often 130 µM), for the others: top-dose activity change, negative = inhibition, hits mostly inhibitors. recombinant TDP1, AlphaScreen DNA substrate cleavage. AID 485290. hit rate 0.28% among 350,000; further: nearly all actives have a fitted effect of over 40% in size
Target sequence (Q9NUW8 whole entry, looked up): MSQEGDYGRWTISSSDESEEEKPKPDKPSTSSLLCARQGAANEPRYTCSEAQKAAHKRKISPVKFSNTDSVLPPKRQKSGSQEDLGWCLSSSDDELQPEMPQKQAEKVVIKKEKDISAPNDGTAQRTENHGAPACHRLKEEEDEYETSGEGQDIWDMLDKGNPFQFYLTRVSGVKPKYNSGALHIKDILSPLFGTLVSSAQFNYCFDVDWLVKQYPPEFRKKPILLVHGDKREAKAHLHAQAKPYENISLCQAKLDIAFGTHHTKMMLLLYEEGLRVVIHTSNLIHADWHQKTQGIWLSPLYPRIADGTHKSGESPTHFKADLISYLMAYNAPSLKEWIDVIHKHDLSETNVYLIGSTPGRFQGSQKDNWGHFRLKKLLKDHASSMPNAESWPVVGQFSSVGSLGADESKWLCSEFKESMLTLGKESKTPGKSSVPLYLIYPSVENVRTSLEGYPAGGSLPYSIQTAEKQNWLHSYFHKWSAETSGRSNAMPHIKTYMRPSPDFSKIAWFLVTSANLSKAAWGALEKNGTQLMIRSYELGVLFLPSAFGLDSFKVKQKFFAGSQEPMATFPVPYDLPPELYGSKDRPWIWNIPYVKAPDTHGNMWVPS
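Recombinant human Tdp1 (E. coli-expressed, 1 nM final) preincubated with compounds 15 min at room temperature, then 5'-biotin/3'-phosphotyrosine-FITC DNA substrate (15 nM final) added for 5 min. AlphaScreen beads (10 ug/ml final) added 10 min; cleavage lowers signal.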
VP16 counter – counter-screen for ROR gamma inhibitors: Gal4-VP16 reporter; Drosophila S2 Gal4-VP16 UAS-luciferase, luminescence, 20 h; Potency, µM (doses to about 53.6 µM), for the others: top-dose activity, negative = inhibition, hits mostly inhibitors; hit rate 3.5% among 310,000; AID 2546;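 further: Gal4-VP16 expression switched on by copper sulfate through the metallothionein promoter; nearly all actives have a fitted effect of over 50% in size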
TDP1 cell CPT – growth inhibition of DT40 Tdp1-/-;hTDP1 cells with camptothecin (screen for TDP1 inhibitors); chicken DT40 Tdp1-/-;hTDP1 cells + 20 nM CPT, ATP luminescence, 48 h; Potency, µM (highest dose often 46.2 µM), for the others: at the top dose activity change, negative = growth inhibition, actives largely listed as inhibitors; hit rate 12% among 420,000; AID 686979; further: nearly all actives have a fitted effect of over 55% in size
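Chicken DT40 Tdp1-/- cells stably complemented with human TDP1 were seeded at 400 cells/well in medium containing 20 nM camptothecin, exposed to pin-transferred compounds, and grown at 37 °C for at least 48 hr. Viability was read as ATP luminescence.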
RORgamma inh – blocks mouse ROR gamma transcriptional activity. Potency, µM (doses to about 53.6 µM), for inactives: at the top dose activity change, negative = inhibition, actives largely listed as inhibitors. hit rate 5.4% among 310,000. AID 2551. Drosophila S2 Gal4-RORgamma UAS-luciferase reporter, 20 h. P51450; further: nearly all actives have a fitted effect of over 60% in size
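In this cell-based reporter format, copper sulfate (700 uM final) drives Gal4–ROR gamma fusion expression from a metallothionein promoter in Drosophila Schneider cells; compounds preincubated 1 hr, reporter read after 20 hr at ambient temperature.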
An asterisk follows results filed as active; ? = inconclusive; nt = no result given; [ ] = dose if it differs, or a comment. The call rests on the fitted dose curve; in most records, active means well fitted curve in the direction sought with a large enough effect; inconclusive means small, poorly fitted or top-dose-only effect, or another doubt; inactive means no such curve, though single readings can be large; an effect the other way counts as inactive or inconclusive. On the % scale 0 is the no-effect control and ±100 the full control effect; potency means the concentration at half of the fitted maximal effect.

SMILES	DT40 TDP1 no CPT	TDP1 block	VP16 counter	TDP1 cell CPT	RORgamma inh
Cc1c(C(=O)N2CCC3(CC2)CC(=O)c2ccccc2O3)cccc1[N+](=O)[O-]	23µM*	1%	nt	18µM*	nt
CCOc1ccc(NC(=O)CN(c2ccc(CC)cc2)S(=O)(=O)c2c(C)noc2C)cc1	13µM*	12%	nt	12µM*	nt
COc1ccc(C#Cc2ccc3c(=O)c4ccccc4n(C)c3c2)cc1	18µM*	nt	6%	?	18%
CCCc1cc(N2CCCC(C(=O)Nc3cc(Cl)ccc3OC)C2)n2ncnc2n1 (configuration not stated)	-17%	nt	nt	-29%	nt
Cc1ccc(NC(=O)c2cc(S(=O)(=O)N3CCCCC3)c[nH]2)cc1F	2%	0%	-3%	2%	1%
COc1ccc(CNC(=O)Cc2c[nH]c3ccccc23)cc1OC	-3%	nt	14%	-21%	-2%
COC(=O)CCCNC(=O)c1ccc2nc(Cc3ccc(OC)cc3)oc2c1	?	nt	-2%	?	-12%
CCN(CC(=O)Nc1ccc(Br)cc1)CC(=O)Nc1cc(C)on1	?	-1%	nt	?	nt
COc1ccc(C)cc1S(=O)(=O)N1CCCC(C(=O)NCc2ccccn2)C1 (configuration not stated)	-5%	1%	1%	2%	8%
CC(C)c1cccc(-c2csc(C(C)(O)c3ccccc3)n2)c1 (configuration not stated)	23µM*	nt	nt	?	nt
O=C(CSc1ccc2nc(-c3ccccc3)cn2n1)Nc1ccccc1C(F)(F)F	?	3%	nt	-26%	nt
CNC(=O)c1ccc(-c2cc3onc(-c4ccccc4)c3c(=O)n2C)cc1	23µM*	0%	nt	18µM*	nt
CCOC(=O)c1c(S(=O)(=O)N2CCCC(C(=O)N(C)Cc3ccccc3)C2)c(C)n(C)c1C (configuration not stated)	?	4%	nt	12µM*	nt
CCOC(=O)C1CSC2(CCC(c3ccccc3)CC2)N1 (configuration not stated)	3%	0%	2%	21%	19%
CCOC(=O)C1C(=O)Oc2ccc3ccccc3c2C1C1CCOC1=O (configuration not stated)	15µM*	7%	11%	?	-17%
CC(C)Oc1ccc(C(=O)NC2=NCCS2)cc1	-16%	5%	1%[10 µM]	2%	10µM*
CCn1cc(/C=N\NC(=O)c2ccccc2Cl)cn1	-19%	-3%	6%	0%	-27%
CC1CCN(c2oc(-c3ccco3)nc2S(=O)(=O)c2ccccc2)CC1	?	10%	-20%	-8%	35%
C/C(Cl)=C\Cn1c(=O)c2c(nc3n2CCS3)n(C)c1=O	-10%	5%	-3%	2%	-7%
COc1ccc(-c2cc3nc(C)c(CCC(=O)N4CCN(c5ccccn5)CC4)c(C)n3n2)c(OC)c1	16µM*	3%	?	?	0%
CC(=O)Cn1c2ccccc2n2nc(CCC(=O)O)c(=O)nc12	0%	3%	-7%	7%	3%
c1ccc2c(c1)OCCOCCOCCOCCOCCOc1ccccc1OCCOCCOCCO2	15µM*	3%	?	8.2µM*	?
Cn1c(-c2ccco2)n[nH]c1=S	-2%	-9%	-3%	9%	?
COc1ccc(C(NC(=O)C2CCN(Cc3ccc(Oc4ccccc4)cc3)CC2)c2ccccc2C)cn1 (configuration not stated)	18µM*	nt	nt	21µM*	nt
COCCCn1c(-c2ccc(Cl)cc2)n[nH]c1=S	18%	2%	13µM*	-9%	18µM*
SMILES	DT40 TDP1 no CPT	TDP1 block	VP16 counter	TDP1 cell CPT	RORgamma inh
CCc1ccc(NC(=O)CSc2nc(-c3cccc(OC)c3)nc3c2Cc2c(CO)cnc(C)c2O3)cc1	7.3µM*	5%	nt	6.5µM*	nt
O=C(CCC(=O)Nc1ccc(F)cc1)N/N=C/c1ccccc1O	?	3%	-24%	?	14µM*
CCn1c(COc2ccccc2C)nnc1SCC(=O)NCc1ccccc1	?	-1%	-9%	?	10%
CCOC(=O)c1ccc(NC(=O)Cn2c3ncccc3c(=O)n2-c2ccc(C)c(C)c2)cc1	?	5%	nt	?	nt
O=c1c2c3c(sc2nc2n1CCC2)CCC3	-11%	2%	12%	-9%	1%
Cc1cc(C(=O)c2ccccc2)c(NC(=O)CCl)s1	23µM*	5%	-99%	9.2µM*	-12%[10 µM]
COc1ccnc2c1c(=O)n(Cc1ccc(Cl)cc1Cl)c(=O)n2C	-2%	6%	3%	-3%	-12%
Cc1csc(NC(=O)CSc2nc(C)nc3c2c(=O)n(C)c(=O)n3C)n1	21µM*	2%	15%	?	27%
CCCC1=[N+](CC(=O)c2ccc(C)cc2)CCn2cccc21	18µM*	3%	-2%	?	13%
Cc1ccc(S(=O)(=O)NCCC(=O)N2CCN(S(=O)(=O)c3ccccc3)CC2)cc1C	-30%	nt	nt	?	nt
Cc1ccnn1CC(=O)N1CCOc2c(cc(-c3ncc(C(F)(F)F)cc3Cl)cc2OCC2CCCO2)C1 (configuration not stated)	-24%	nt	nt	-1%	nt
Cc1ccc(C(=O)N/C(=C\c2ccc(-c3ccccc3[N+](=O)[O-])o2)C(=O)NCCCN(C)C)cc1	5.8µM*	nt	9%	5.2µM*	-43%
O=C(COc1ccc(Cl)cc1Cl)Nc1nnc(C2=COCCO2)o1	-1%	8%	4.5µM*	-4%	3.2µM*
O=C(Nc1cccc(Cl)c1Cl)c1csc([C@@H]2O[C@H](CO)[C@@H](O)[C@H]2O)n1	?	nt	nt	23µM*	nt
COc1ccc(NC(=O)N2c3ccc(OC)cc3C(C)=CC2(C)C)cc1	-19%	11%	?	?	-30%
CC1(C)CC2(CC(c3cccs3)c3cc(Cl)c(O)cc3O2)NC(=S)N1 (configuration not stated)	7.3µM*	8%	?	8.2µM*	?
CCOC(=O)c1c(-c2ccccc2)c2cc(OC)ccc2n1CCCN(C)C	?	nt	-4%	?	-8%
O=C1c2cccnc2C(Nc2ccccc2Br)N1Cc1ccco1 (configuration not stated)	10%	3%	-10%	?	-1%
Cn1c(=O)c(C(=O)NNC(=O)c2ccc(Br)cc2)c(O)c2ccccc21	18µM*	nt	?	?	?
CC1Cc2cc(-c3csc(NC(=O)Cc4cccs4)n3)ccc2N1S(C)(=O)=O (configuration not stated)	23µM*	7%	?	?	?
Cc1ccccc1NC1=NC(=S)N(c2ccccc2)C12CCCCC2	?	4%	?	18µM*	3.5µM*
CCOc1ccc2c(c1)C(NC(C)=O)C(=O)N2CCN1CCOCC1 (configuration not stated)	15µM*	nt	-1%	?	-8%
CCCCNC(=S)Nc1ccc(-c2nc3ccc(C)cc3s2)cc1	18µM*	0%	?	?	3.2µM*
CCOc1cc(-c2n[nH]c(=S)n2Cc2ccccc2)ccc1OC(F)F	-22%	2%	nt	-10%	nt
